aSyn rescue: inhibitors of alpha-synuclein toxicity in yeast; Potency, µM (titrated, usually from 46.1 µM), for the others: top-dose growth rescue (activation), most hits filed as activators; Yeast expressing alpha-synuclein, growth rescue, BacTiter-Glo, 24 h; AID 652106; 0.14% of 370,000 active; note: % of control where 0% means no effect; nearly all actives have a fitted effect of over 65% in size
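Screening used galactose-induced yeast with toxic alpha-synuclein levels, exposed to compound for 24 hr at 30 deg C. Cell growth, read with BacTiter-Glo luminescence, gave the measured signal.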
ClpP mod: qHTS Assay for Activators of ClpP | ATP-dependent Clp protease proteolytic subunit (Bacillus subtilis (strain 168)), P80244 | purified B. subtilis ClpP, FRET peptide cleavage, 20 min | Potency, µM (highest dose often 57.5 µM), for inactives: at the top dose activity change, negative = active | 1.9% of 340,000 active | AID 651965, 2013; active = well fitted falling curve with a large enough effect; inconclusive = small, poorly fitted or top-dose-only effect; inactive = no such curve, though single readings can be large or run the other way; note: the source files actives as falling curves though it sought activators and does not explain the sign; nearly all actives have a fitted effect of over 65% in size
Target sequence (P80244 whole entry, looked up): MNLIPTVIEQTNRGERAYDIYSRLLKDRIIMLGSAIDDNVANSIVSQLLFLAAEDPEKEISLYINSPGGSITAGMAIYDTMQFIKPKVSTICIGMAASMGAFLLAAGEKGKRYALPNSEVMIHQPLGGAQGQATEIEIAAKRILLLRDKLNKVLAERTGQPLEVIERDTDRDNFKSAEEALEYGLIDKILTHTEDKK
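Purified B. subtilis ClpP, 10 microg/mL final in Tris/HCl pH8 with KCl, BSA, glycerol and Tween-20, cleaved an Abz/nitrotyrosine-quenched decapeptide. Fluorescence (ex 320, em 430) was read at 0 and 20 min at room temperature. Delta was normalized to 5.8 microM ADEP and DMSO/no-enzyme controls.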
TDP43 rescue: rescues yeast growth from TDP-43 toxicity. 1.8% of 410,000 active. Potency, µM (highest dose often 46.1 µM), for the others: at the top dose growth rescue (activation), hits mostly activators. AID 652104. TDP-43 expressing yeast growth rescue, BacTiter-Glo, 24 h; note: % of control where 0% means no effect; nearly all actives have a fitted effect of over 50% in size
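Galactose-induced TDP-43 yeast, OD600=0.02, compound pinned; 24 hr, 30 deg C; BacTiter-Glo luminescence for growth. Inhibitors of TDP-43 toxicity read as activators.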
FUS suppressor: rescues growth of FUS-expressing yeast; S. cerevisiae FUS-expressing, growth rescue, OD600, 24 h; Potency, µM (highest dose often 76.6 µM), usual class: activators; 0.24% of 390,000 active; AID 1347120;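 note: plate controls were DMSO vehicle for no effect and reference control for full effect; nearly all actives have a fitted effect of over 55% in size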
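Toxicity suppression screen in FUS-yeast. Cells induced with 2% galactose, starting OD 0.005, treated 24hr at 30C with compounds at multiple final concentrations; growth by OD600.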
Abeta yeast res: restores growth of yeast expressing A-beta42 peptide. yeast expressing A-beta42, growth rescue, OD600, 48 h; response scale: 0% DMSO, 100% iron-clioquinol control. 0.063% of 410,000 active. AID 1347071. Potency, µM (series often up to 46.1 µM), actives largely listed as activators; note: nearly all actives have a fitted effect of over 55% in size
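Yeast A-beta toxicity model in growth medium with pinned compounds, 48 h at 30 C; growth read as absorbance at 600 nm. Normalized to FeCl3/clioquinol equimolar mix (positive) and DMSO (negative).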
Mm-Cpn inhibitor: M. maripaludis TRiC chaperonin inhibition. Potency, µM (doses to about 76.9 µM), for the others: at the top dose activity, negative = inhibition, actives largely listed as inhibitors. 0.031% of 330,000 active. purified Mm-Cpn ATPase, ADP Transcreener TR-FRET; note: % is set by controls: 0 for no effect and ±100 for the full control effect; nearly all actives have a fitted effect of over 80% in size
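Purified archaeal Mm-CPN (25nM final) preincubated 10 min at 37degC with compound, then 10uM ATP for 30 min at 37degC; ADP measured by HTRF Transcreener TR-FRET; buffer 30 mM TRIS pH 7.4, 100mM KCl, 5mM MgCl2, 1mM DTT.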
* = called active by the depositor; i = inactive; ? = inconclusive; . = no result given; [ ] = dose if it differs, or a comment. This is a sample that favours compounds with a hit; in the whole collection about 3.6% have one here. Unless noted, calls come from the whole dose curve; as a rule, active = well fitted curve in the direction sought with a large enough effect; inconclusive = small, poorly fitted or top-dose-only effect, or another doubt; inactive = no such curve, though single readings can be large; an effect the other way counts as inactive or inconclusive. Potency is the fitted concentration of half-maximal effect.

SMILES	aSyn rescue	ClpP mod	TDP43 rescue	FUS suppressor	Abeta yeast res	Mm-Cpn inhibitor
Nc1[nH]c2ccccc2c1C(=O)NC1CC1	.	.	.	i	.	.
Cc1cc2c([nH]c3ccccc32)c(C)n1	3.3%	.	0.2%	i	i	-1.6%
O=C(COc1ccc(Cl)cc1)NCCSCc1ccccc1Cl	2.4%	0.5%	25.1µM*	i	i	1.6%
COc1ccc(F)cc1-c1cc(NC(C)=O)c2ncc(-c3cccc(C(F)(F)F)c3)n2c1	?	?	22.4µM*	?	?	.
CCN(CC)c1ccc2c(C)c(Cl)c(=O)oc2c1	-5.4%	.	-10.8%[9.22 µM]	i	i	3.6%
N#Cc1ccccc1NC(=O)c1cc2c(=O)n3ccccc3nc2s1	.	4.0%	-18.6%	i	i	.
COc1cc(OC)cc(C(=O)Nc2ccc(Nc3ccccc3)cc2)c1	8.7%	-0.2%	-17.7%	25.1µM*	i	-1.0%
OC(c1cccc(Cl)c1)c1nc(-c2cc3ccccc3o2)cs1 (stereo not given)	-43.9%	-2.6%	35.5µM*	i	i	.
CC(c1ccccc1)N1C(=O)c2cccnc2C1=O (stereo not given)	1.3%	-0.5%	2µM*	i	i	1.2%
O=C(c1cc(COc2ccc(F)cc2Cl)on1)N1C[C@H]2CC[C@H]1C2	1.5%	28.2µM*	20.5%	i	i	-1.6%
Cc1ccc(Nc2c(-c3c[nH]c4ccccc34)nc3cc(C)ccn23)cc1	.	28.2µM*	21.2%	?	i	.
CC(C)(C)c1ccc(OCCC(=O)NCCc2ccc(S(N)(=O)=O)cc2)cc1	5.7%	-1.1%	10.0%	i	i	1.5%
COC(=O)c1sc(NC(=O)c2cc3nc(-c4ccc(Br)cc4)cc(C(F)(F)F)n3n2)c(C(=O)OC)c1C	.	-23.4%	21.7%	?	i	.
Cc1nc(Sc2nnnn2-c2ccccc2)c(C#N)c(C)c1C	0.1%	0.6%	17.8µM*	i	i	-4.4%
O=[N+]([O-])c1ccc2nc(CO)[nH]c2c1	.	1.2%	.	.	.	.
Cn1ccc(NC(=O)Nc2ccc(Cl)cc2Cl)n1	-1.5%	-0.2%	14.1µM*	i	i	3.3%
O=C(NCc1ccc2c(c1)OCO2)c1cnc2ccccn2c1=O	-9.2%	-1.3%	-10.4%	i	i	0.7%
C/C(C=NNC(=O)c1cc(-c2ccc(C)c(C)c2)n[nH]1)=C/c1ccco1	.	.	.	i	.	.
CCN(CC)c1ccc2c(c1)oc(=O)c1c(Cl)cc(=O)oc12	12.6µM*	69.3%	20.6%	.	i	0.0%
Cc1oc(-c2ccc(C(=O)Nc3ccc(F)cc3)cc2)nc1COc1ccccc1	.	1.1%	-7.9%	i	i	.
Cc1cc(NC(=O)c2cc(-c3ccncc3)nc3ccccc23)ccc1Br	14.0%	-4.4%	17.8µM*	.	i	0.1%
COC(=O)c1c(C)oc(C)c1S(=O)(=O)N1CCCC1	-5.9%	2.5%	-4.4%	i	i	1.0%
O=c1c(Sc2ccccc2)c(C(F)(F)F)[nH]n1-c1ccccc1	.	1.6%	14.1µM*	i	i	0.4%
CN1C(=O)C(C)(C)c2cc(S(=O)(=O)N3CCCC3C(=O)Nc3ccc(F)cc3)ccc21 (stereo not given)	.	0.9%	9.7%	i	i	.
CCOc1ccc(-n2c(C)nc3cc(C(=O)NCCCN4CCOCC4)ccc32)cc1	2.1%	31.6µM*	11.1%	i	i	0.3%
CC(C)C(=O)Nc1ccc([N+](=O)[O-])cc1Br	-3.7%	35.5µM*	19.9%	i	i	-0.5%
O=C(Oc1ccc(Cl)c2cccnc12)c1cccc([N+](=O)[O-])c1	2.0%	0.7%	9.0%	.	i	-0.1%
O=[N+]([O-])/C=C/c1cn(Cc2ccc(F)cc2)c2ccccc12	8.1%	-0.7%	12.6µM*	i	i	-10.6%
